Screening results: PubChem, National Center for Advancing Translational Sciences (NCATS)
Only some compounds are listed: those with a hit (about 9.2% of all), similar ones and a draw of the others.
SMN2 splice enh: increases expression of the SMN2 splice variant. HEK293 SMN2-luciferase splicing reporter, luminescence, 30-36 h. Potency, µM (titrated, usually from 46.1 µM), most hits filed as activators. 2.8% of 210,000 active. AID 1458; also: nearly all actives have a fitted effect of over 55% in size
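qHTS luciferase splicing reporter: luminescence rises when SMN2 exon 7 is included in transfected HEK293 cells. Compound exposure lasted 30-36 h at 37C, with 4.5 mM final sodium butyrate as control, followed by a ONE-Glo read.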
FLuc counter: firefly luciferase modulation, counter-screen for miR-21 project; 6.9% of 360,000 active; purified FLuc, Km substrates, luminescence inhibition; Potency, µM (doses to about 57.5 µM), hits mostly inhibitors; also: nearly all actives have a fitted effect of over 55% in size
Target sequence (P08659 whole entry, looked up): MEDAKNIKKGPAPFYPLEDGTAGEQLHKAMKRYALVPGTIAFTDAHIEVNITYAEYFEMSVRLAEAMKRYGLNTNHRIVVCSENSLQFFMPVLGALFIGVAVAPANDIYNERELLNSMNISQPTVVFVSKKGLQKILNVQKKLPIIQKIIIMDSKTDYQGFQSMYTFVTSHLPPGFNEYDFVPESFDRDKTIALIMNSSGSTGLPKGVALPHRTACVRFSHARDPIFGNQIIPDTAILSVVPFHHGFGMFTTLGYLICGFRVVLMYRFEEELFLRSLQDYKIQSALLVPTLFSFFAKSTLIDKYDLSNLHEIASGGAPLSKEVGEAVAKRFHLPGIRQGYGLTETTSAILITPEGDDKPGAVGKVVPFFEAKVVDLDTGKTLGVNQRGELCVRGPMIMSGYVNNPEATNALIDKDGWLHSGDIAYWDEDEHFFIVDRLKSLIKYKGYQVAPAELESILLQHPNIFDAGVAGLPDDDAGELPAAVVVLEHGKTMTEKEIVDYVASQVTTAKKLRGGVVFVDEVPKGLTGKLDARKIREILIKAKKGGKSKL
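Purified P. pyralis luciferase, 10 nM final, with Km-level 10 uM D-luciferin and 10 uM ATP in 50 mM Tris acetate pH 7.5, 10 mM Mg acetate, 0.01% Tween-20, 0.05% BSA; 6-point qHTS titration about 60 µM downward; luminescence read.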
ELG1 genotoxic: inducers of genotoxicity in HEK293T ELG1-luciferase cells; HEK293T ELG1-luciferase reporter, luminescence, 16 h; Potency, µM (titrated, usually from 46 µM), actives largely listed as activators; 1.3% of 330,000 active; AID 504466; also: nearly all actives have a fitted effect of over 60% in size
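Cells (2,000/well) expressing the ELG1-luciferase fusion are dosed by pin tool and kept 16 hr at 37 °C, 5% CO2. Signal comes from ONE-Glo luciferase reagent after 30 min at room temperature.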
NPC1 promoter act: activates the NPC1 promoter; Huh7 NPC1 promoter luciferase reporter, 24 h; Potency, µM (highest dose often 9.22 µM), usual class: activators; 2.4% of 320,000 active; also: nearly all actives have a fitted effect of over 60% in size
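Luminescence read-out of NPC1 promoter-driven luciferase in stably transfected Huh7 cells; compounds delivered in DMSO and left 24 h at 37C, 5% CO2, qHTS titration format.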
ELG1 DNA repair: ELG1-dependent DNA repair inhibition | HEK293T ELG1-luciferase reporter, luminescence, 16 h; DNA damage induced by 5-fluorouridine | AID 504467 | Potency, µM (series often up to 46.1 µM), actives largely listed as inhibitors | 2.3% of 330,000 active; also: nearly all actives have a fitted effect of over 55% in size
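Cells (2,000 per well) received 5-fluorouridine plus test compound or DMSO and were incubated 16 hr at 37 °C, 5% CO2. Luciferase activity was read by luminescence 30 min after ONE-Glo addition; signal suppression marked inhibition of damage-induced ELG1 function.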
Rab9 promoter act: activates the Rab9 promoter; Huh7 Rab9 promoter-luciferase reporter, luminescence, 24 h; AID 485297; 2.8% of 320,000 active; Potency, µM (titrated, usually from 9.22 µM), usual class: activators; also: nearly all actives have a fitted effect of over 60% in size
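Cells were plated at 1500 per well in reduced-serum medium with 10% FBS and left 2 h. Compound in DMSO was then added for 24 h at 37 °C. Reporter signal was read by luminescence after 10 min with luciferase detection reagent.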
Large screens that a line does not name were inactive. Calls follow the shape of the dose curve; as a rule, active = well fitted curve in the direction sought with a large enough effect; inconclusive = small, poorly fitted or top-dose-only effect, or another doubt; inactive = no such curve, though single readings can be large; an effect the other way counts as inactive or inconclusive.

COc1ccc(OC)c(-c2csc(NC(=O)Cc3cccs3)n2)c1	FLuc counter 13µM, ELG1 DNA repair inconclusive
Cc1ccc(Nc2nnc(SCC(=O)Nc3ncc(S(=O)(=O)c4ccc([N+](=O)[O-])cc4)s3)s2)cc1	FLuc counter 2.39µM, ELG1 genotoxic inconclusive, ELG1 DNA repair inconclusive
O=C(CC1SC(N2CCCC2)=NC1=O)Nc1ccc(C(=O)Nc2ncccc2O)cc1 (centres undefined)	ELG1 genotoxic inconclusive, ELG1 DNA repair inconclusive, Rab9 promoter act inconclusive (no result: SMN2 splice enh)
C/C(=N\Nc1nc(C)cc(C)n1)c1ccc(C)o1	none (no result: SMN2 splice enh)
Cc1cc(=O)n(CC(=O)Nc2ccc([N+](=O)[O-])cc2)c(-n2nc(C)cc2C)n1	none (no result: SMN2 splice enh, ELG1 genotoxic, NPC1 promoter act, ELG1 DNA repair, Rab9 promoter act)
CCOC(=O)c1[nH]c(C)c(CCC(=O)N2CCN(c3cccc(OC)c3)CC2)c1C	none (no result: SMN2 splice enh, ELG1 genotoxic, NPC1 promoter act, ELG1 DNA repair, Rab9 promoter act)
CCOC(=O)C1CCN(S(=O)(=O)c2ccccc2)CC1	none (no result: SMN2 splice enh)
Cc1c(/C=N/Nc2ccc(C(=O)O)cc2)c2ccccc2n1C	FLuc counter 10.7µM, ELG1 genotoxic inconclusive, NPC1 promoter act 2.24µM, ELG1 DNA repair inconclusive, Rab9 promoter act 1.41µM (no result: SMN2 splice enh)
O=C(c1ccc(COc2ccc(F)cc2)o1)n1cc(Br)cn1	none
CN(C)c1ccc(/C=N/OC(=O)Nc2ccccc2Cl)cc1	FLuc counter 23.9µM, ELG1 DNA repair inconclusive (no result: SMN2 splice enh)
O=C(CSc1ccccc1)Nc1ccc(Cl)c(S(=O)(=O)N2CCOCC2)c1	ELG1 DNA repair 13µM (no result: SMN2 splice enh, FLuc counter, NPC1 promoter act, Rab9 promoter act)
Cc1cc(/C=C(\C#N)c2nnc(N3CCOCC3)n2-c2ccccc2)c(C)n1-c1ccccc1	FLuc counter 17µM
COc1ccc(C(=O)COC(=O)C(C(C)C)N2C(=O)C3C4C=CC(C4)C3C2=O)cc1 (centres undefined)	SMN2 splice enh inconclusive, FLuc counter 19µM
Cc1cc(C2=NNC(=NCc3ccccc3)SC2)c(C)n1-c1c(C)n(C)n(-c2ccccc2)c1=O	none
CCOc1ccc(N=C2NN=C(c3cc(C)n(CC4CCCO4)c3C)CS2)cc1 (centres undefined)	FLuc counter 13µM, Rab9 promoter act inconclusive
CCOCc1c(C(=O)Nc2cc(OCC)c(N3CCOCC3)cc2OCC)oc2ccccc12	ELG1 DNA repair 13µM
Cc1ccc(CNc2nc3nc(C)c(Cl)c(C)n3n2)cc1	none (no result: FLuc counter, ELG1 genotoxic, NPC1 promoter act, ELG1 DNA repair, Rab9 promoter act)
COc1ccccc1C1CC(c2ccccc2)Nc2ncnn21 (centres undefined)	none
CC(=O)N1CCc2c(sc3c2c(=O)n(-c2ccc(C)cc2)c(=O)n3Cc2c(F)cccc2Cl)C1	none (no result: ELG1 genotoxic, NPC1 promoter act, ELG1 DNA repair, Rab9 promoter act)
COc1ccc(CCNC(=O)C(=O)NCC2OCCN2S(=O)(=O)c2ccc3c(c2)OCCO3)cc1 (centres undefined)	ELG1 DNA repair inconclusive (no result: SMN2 splice enh)
Cc1cc(C)c(NC(=O)C2CCN(c3nnc(C)c4c(C)n(-c5ccccc5)nc34)CC2)c(C)c1	none (no result: SMN2 splice enh, ELG1 genotoxic, NPC1 promoter act, ELG1 DNA repair, Rab9 promoter act)
O=C(NCCOc1ccc(Cl)cc1)c1cccc(S(=O)(=O)N2CCCC2)c1	ELG1 DNA repair 8.9µM (no result: SMN2 splice enh)
COc1cc(-c2nc3ccccn3c2/N=C/c2ccc(F)cc2)ccc1O	FLuc counter inconclusive
OB(O)c1ccc(Cl)s1	none (no result: FLuc counter, ELG1 genotoxic, NPC1 promoter act, ELG1 DNA repair, Rab9 promoter act)
COc1ccc(C(=O)c2ccc(CC#N)s2)cc1	SMN2 splice enh 13µM, FLuc counter 12µM, ELG1 genotoxic inconclusive, NPC1 promoter act inconclusive, ELG1 DNA repair inconclusive, Rab9 promoter act inconclusive
Cc1ccccc1CN(C)C(C)C(=O)Nc1ccccc1F (centres undefined)	ELG1 DNA repair inconclusive
CCC(CC)C(=O)N1CCCC(c2nc(-c3cccs3)no2)C1 (centres undefined)	none
Cc1ccc2c(c1)-c1c(cnn1CC(=O)N1CCN(c3cc(C)ccc3C)CC1)CO2	none (no result: ELG1 genotoxic, NPC1 promoter act, ELG1 DNA repair, Rab9 promoter act)
COc1ccc(NS(=O)(=O)c2cccc(C(=O)NC3CCC(O)CC3)c2)cc1 (centres undefined)	none (no result: SMN2 splice enh)
COc1cccc(/C=N/NC(=S)NCc2ccco2)c1OC	ELG1 DNA repair inconclusive (no result: SMN2 splice enh)
O=C(Nc1ccccc1C(=O)O)c1ccc(NC(=O)C2CCCCC2)cc1	FLuc counter 9.5µM (no result: SMN2 splice enh)
